Reference: ChEMBL document CHEMBL3988442, “University of Dundee, Small-Polar-MMV Screening Library” (2021)
For some of these results: Results with a measured potency or affinity are listed apart.

Tests used:
Parameters in all cases: scale not given: direction of the effect not stated beside the values
[1] = target: Protein translocase subunit SecA (Escherichia coli (strain K12)) (UniProt P10408); assay: Assay to Identify E. coli SecA ATPase Inhibitors; format: functional; conditions: 30 µM
[2] = target: T1, Ubiquitin-activating enzyme e1, putative (Leishmania donovani (strain BPK282A1)) (UniProt E9BSI1); assay: Leishmania donovani Ubiquitin Activating Enzyme (LdE1); format: functional; conditions: 30 µM
T1 sequence (whole entry): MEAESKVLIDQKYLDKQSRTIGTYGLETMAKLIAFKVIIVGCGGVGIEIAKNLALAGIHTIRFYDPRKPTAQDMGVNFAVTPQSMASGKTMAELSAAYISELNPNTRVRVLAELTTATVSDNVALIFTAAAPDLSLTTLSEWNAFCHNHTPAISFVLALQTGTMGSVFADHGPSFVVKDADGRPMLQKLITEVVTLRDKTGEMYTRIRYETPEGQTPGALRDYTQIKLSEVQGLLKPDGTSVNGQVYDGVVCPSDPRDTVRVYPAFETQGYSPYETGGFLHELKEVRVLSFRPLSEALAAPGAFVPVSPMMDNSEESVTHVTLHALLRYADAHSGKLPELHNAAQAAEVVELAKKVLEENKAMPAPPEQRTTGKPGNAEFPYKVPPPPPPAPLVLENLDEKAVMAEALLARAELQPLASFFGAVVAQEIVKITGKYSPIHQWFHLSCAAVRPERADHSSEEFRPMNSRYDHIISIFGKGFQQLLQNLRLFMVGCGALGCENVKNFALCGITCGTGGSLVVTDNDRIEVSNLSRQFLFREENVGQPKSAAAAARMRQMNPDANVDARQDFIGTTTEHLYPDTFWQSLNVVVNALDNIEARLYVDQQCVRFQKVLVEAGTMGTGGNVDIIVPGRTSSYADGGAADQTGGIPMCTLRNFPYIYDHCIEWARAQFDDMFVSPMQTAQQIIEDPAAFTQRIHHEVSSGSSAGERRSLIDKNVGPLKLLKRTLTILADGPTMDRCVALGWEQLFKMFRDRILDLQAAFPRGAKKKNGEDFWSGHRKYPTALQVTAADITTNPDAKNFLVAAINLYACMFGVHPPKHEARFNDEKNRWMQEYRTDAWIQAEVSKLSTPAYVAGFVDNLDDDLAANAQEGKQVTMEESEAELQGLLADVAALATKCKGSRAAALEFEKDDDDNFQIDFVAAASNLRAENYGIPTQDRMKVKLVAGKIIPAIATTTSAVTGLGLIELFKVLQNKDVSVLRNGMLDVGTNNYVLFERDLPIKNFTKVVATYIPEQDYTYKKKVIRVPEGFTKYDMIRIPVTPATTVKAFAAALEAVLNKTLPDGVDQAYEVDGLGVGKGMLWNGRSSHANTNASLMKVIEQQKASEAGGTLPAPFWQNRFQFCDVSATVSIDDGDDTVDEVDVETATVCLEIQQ

[3] = target: AMP-activated protein kinase, AMPK (Homo sapiens) (UniProt P54646+O43741+P54619+Q9UGJ0+Q9Y478+Q13131+Q9UGI9); assay: AMP-dependent Kinase enzyme assay. An in vitro enzyme assay that detects ADP turnover that is directly proportional to AMPK activity. This uses naive AMPK that is activated during the assay with MK-8722; format: functional; conditions: 30 µM
[4] = target: Sialic acid-binding Ig-like lectin 9 (Homo sapiens) (UniProt Q9Y336); assay: Hs-Siglec9 ALPHAscreen SOP 20170721; conditions: 10 µM
Chain of Sialic acid-binding Ig-like lectin 9 (Homo sapiens) (Q9Y336 whole entry): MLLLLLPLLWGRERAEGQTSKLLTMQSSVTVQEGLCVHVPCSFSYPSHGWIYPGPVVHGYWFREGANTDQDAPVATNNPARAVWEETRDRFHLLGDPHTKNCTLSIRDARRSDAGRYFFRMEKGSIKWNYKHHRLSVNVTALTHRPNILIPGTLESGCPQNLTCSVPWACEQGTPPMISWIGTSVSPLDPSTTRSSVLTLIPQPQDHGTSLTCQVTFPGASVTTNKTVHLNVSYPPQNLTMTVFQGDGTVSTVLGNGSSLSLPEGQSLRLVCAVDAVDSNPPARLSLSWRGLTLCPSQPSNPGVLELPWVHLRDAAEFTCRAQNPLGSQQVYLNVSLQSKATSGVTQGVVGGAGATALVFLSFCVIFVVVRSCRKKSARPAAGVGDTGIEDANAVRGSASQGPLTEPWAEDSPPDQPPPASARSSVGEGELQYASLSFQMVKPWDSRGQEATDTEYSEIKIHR

Trypanosoma cruzi = assay: Trypanosoma cruzi phosphomannomutase and mannose-1-phosphate guanylyltransferase assay; format: functional; conditions: 10 µM
[5] = target: T2, Arginase-2, mitochondrial (Homo sapiens) (UniProt P78540); assay: in vitro enzyme assay to detect the production of urea directly proportional to the activity of Arginase II; format: functional; conditions: 33.3 µM; note: in the data most compounds retested in dose-response had high values
T2 sequence (whole entry): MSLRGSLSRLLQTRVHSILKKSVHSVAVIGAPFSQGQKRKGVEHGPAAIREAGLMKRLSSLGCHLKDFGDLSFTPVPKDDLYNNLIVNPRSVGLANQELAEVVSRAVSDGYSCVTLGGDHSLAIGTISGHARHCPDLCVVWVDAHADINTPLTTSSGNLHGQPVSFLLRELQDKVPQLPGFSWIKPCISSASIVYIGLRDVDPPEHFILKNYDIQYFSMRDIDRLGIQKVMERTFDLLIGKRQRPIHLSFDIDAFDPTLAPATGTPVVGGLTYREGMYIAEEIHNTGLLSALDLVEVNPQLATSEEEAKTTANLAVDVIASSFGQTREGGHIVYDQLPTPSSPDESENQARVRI

[6] = target: T3, Proteasome subunit beta (Trypanosoma cruzi) (UniProt O96673); assay: Trypanosoma cruzi proteasome chymotrypsin-like activity (TcProtChymo) assay.; note: in the data most compounds retested in dose-response had high values; format: functional; conditions: 9.37 µM
T3 sequence (whole entry): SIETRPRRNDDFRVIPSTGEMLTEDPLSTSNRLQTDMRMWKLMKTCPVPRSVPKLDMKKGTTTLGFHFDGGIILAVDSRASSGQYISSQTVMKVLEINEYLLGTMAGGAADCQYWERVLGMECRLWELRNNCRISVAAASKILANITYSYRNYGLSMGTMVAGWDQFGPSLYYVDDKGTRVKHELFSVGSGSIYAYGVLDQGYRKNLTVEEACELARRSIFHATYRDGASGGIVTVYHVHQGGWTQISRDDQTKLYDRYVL

Homo sapiens = species on record: Homo sapiens; assay: To identify inhibition of the IFN signalling (Jak-Stat) pathway via expression of an eGFP reporter gene under the control of an IFN-stimulated response element (ISRE) containing MxA promoter.; format: functional; conditions: 30 µM
[7] = target: T4, Tyrosyl-tRNA synthetase, putative (Trypanosoma cruzi (strain CL Brener)) (UniProt Q4DSP6); assay: Trypanosoma cruzi tyrosyl tRNA synthetase (TcYRS) _High Tyrosine SOP; format: functional; conditions: 30 µM; note: in the data most compounds retested in dose-response had high values
T4 sequence (whole entry): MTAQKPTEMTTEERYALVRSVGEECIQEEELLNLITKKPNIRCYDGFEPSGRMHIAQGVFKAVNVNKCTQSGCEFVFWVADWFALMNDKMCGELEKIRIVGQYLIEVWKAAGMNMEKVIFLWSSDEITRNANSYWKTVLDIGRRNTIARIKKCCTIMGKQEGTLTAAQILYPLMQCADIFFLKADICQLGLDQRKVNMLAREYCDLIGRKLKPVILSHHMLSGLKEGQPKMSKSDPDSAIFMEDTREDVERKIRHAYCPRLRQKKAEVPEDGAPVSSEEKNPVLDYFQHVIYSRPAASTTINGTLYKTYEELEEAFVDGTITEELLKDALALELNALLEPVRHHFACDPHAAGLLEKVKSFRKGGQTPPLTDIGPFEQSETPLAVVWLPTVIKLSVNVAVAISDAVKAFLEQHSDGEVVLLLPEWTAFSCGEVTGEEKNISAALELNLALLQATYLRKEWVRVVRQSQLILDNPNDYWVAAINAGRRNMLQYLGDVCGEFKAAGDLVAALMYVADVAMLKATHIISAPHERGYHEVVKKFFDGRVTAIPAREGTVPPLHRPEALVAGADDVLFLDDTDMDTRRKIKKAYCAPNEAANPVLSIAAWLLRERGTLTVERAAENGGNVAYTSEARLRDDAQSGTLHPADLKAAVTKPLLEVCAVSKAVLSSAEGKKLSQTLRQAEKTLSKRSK

[8] = target: T4, Tyrosyl-tRNA synthetase, putative (Trypanosoma cruzi (strain CL Brener)); assay: Trypanosoma cruzi tyrosyl tRNA synthetase (TcYRS) SOP; format: functional; conditions: 30 µM
[9] = target: Chromo domain-containing protein 1 (Saccharomyces cerevisiae (strain ATCC 204508 / S288c) (Baker's yeast)) (UniProt P32657); assay: ScCHD-1 Enzyme Inhibition Assay; format: functional; conditions: 30 µM; note: in the data most compounds retested in dose-response had high values
Chain of Chromo domain-containing protein 1 (Saccharomyces cerevisiae (strain ATCC 204508 / S288c) (Baker's yeast)) (P32657 whole entry, the tested form may be a part): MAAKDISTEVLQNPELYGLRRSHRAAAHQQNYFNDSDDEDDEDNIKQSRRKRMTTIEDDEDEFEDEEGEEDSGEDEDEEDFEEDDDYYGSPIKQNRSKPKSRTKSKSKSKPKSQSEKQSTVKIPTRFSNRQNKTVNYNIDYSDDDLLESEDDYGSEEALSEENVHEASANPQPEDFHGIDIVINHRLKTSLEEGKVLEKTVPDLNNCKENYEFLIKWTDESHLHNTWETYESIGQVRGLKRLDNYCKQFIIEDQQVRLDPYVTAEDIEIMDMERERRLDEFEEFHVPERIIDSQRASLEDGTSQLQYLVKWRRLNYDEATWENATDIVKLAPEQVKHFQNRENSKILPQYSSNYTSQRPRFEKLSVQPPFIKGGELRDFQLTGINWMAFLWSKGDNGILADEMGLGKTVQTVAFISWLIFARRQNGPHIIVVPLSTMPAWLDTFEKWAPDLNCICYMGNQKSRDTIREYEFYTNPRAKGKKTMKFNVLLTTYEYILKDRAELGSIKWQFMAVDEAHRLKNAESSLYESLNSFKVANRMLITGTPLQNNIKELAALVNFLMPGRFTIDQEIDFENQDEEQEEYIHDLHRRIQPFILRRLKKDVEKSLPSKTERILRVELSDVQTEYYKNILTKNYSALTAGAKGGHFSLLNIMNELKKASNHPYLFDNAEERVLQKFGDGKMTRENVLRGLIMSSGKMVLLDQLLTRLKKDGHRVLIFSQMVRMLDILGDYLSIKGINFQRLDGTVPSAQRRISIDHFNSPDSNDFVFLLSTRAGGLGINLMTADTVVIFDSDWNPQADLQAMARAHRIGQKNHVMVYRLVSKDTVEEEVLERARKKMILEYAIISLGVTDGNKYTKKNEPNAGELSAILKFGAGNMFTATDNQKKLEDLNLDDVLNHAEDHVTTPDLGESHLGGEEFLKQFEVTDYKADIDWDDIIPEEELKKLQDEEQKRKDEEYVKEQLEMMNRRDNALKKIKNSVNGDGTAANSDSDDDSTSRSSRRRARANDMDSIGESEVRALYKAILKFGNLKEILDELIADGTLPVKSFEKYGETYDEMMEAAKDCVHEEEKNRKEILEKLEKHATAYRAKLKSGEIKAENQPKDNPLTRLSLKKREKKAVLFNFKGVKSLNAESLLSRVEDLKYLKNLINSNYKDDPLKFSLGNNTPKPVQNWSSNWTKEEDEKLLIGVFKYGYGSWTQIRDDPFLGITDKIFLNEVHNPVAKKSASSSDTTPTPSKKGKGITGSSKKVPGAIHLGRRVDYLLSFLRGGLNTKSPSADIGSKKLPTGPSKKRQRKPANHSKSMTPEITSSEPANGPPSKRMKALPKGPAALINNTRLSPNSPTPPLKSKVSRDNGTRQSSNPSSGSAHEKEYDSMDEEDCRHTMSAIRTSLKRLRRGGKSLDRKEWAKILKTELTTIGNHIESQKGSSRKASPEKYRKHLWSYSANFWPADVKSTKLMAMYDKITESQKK

Chain of Protein translocase subunit SecA (Escherichia coli (strain K12)) (P10408 whole entry): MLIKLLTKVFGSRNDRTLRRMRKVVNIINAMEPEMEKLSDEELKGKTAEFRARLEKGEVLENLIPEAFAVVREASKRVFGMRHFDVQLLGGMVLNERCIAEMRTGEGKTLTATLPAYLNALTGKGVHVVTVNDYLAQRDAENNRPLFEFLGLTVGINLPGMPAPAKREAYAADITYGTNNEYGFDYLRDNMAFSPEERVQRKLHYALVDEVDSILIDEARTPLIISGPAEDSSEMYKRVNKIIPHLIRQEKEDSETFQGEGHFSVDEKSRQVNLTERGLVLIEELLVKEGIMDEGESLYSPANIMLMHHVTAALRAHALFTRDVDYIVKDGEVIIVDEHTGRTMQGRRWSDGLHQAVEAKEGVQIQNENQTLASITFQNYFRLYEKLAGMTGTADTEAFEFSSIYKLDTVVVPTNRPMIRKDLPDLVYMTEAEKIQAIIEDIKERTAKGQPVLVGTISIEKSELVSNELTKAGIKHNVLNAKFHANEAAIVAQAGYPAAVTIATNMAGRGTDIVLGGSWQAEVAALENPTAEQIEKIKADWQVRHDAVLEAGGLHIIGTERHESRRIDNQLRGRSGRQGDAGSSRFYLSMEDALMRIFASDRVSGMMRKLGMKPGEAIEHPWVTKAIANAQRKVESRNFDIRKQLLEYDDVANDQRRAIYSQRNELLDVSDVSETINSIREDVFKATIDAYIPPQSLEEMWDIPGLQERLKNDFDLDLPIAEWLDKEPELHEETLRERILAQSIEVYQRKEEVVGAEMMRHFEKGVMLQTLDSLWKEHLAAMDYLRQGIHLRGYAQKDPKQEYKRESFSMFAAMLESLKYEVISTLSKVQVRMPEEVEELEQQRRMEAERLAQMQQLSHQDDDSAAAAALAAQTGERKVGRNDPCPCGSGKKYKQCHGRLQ

Row | Compound | Percent Effect [1] [%] | Percent Effect [2] [%] | Percent Effect [3] [%] | Percent Effect [4] [%] | Percent Effect (Trypanosoma cruzi) [%] | Percent Effect [5] [%] | Percent Effect [6] [%] | Percent Effect (Homo sapiens) [%] | Percent Effect [7] [%] | Percent Effect [8] [%] | Percent Effect [9] [%]
1 | CCCN(C)C(=O)c1ccc2c(c1)[nH]c(=O)n2CCOCC | -5.32 | 2.7 | -7.14 | 42 | 8.11 | 2.38 | 9.65 | -3.55 | 2.65 | 17.1 | -9.7
2 | CC(=O)N1CCCC(Cc2cncc(Br)c2)CC1 (stereo not drawn) | -8.44 | 12.2 | -0.231 | 1.66 | 2.77 | -2.09 | 16.4 | 24.7 | 5.38 | 6.49 | -26.1
3 | Cc1noc(C)c1CNc1cc(N2CCCC2CO)ncn1 (stereo not drawn) | -2.84 | 6.33 | -25.2 | 4.54 | 1.54 | 1.5 | 1.03 | -8.87 | 0 | 12.7 | -23.1
4 | COc1ccc(CN(Cc2cccnc2)CC2CCCO2)c(OC)c1 (stereo not drawn) | -1.69 | -2.67 | 11.4 | 2.14 | 6.69 | -1.63 | 7.67 | 3.47 | 2.13 | 6.41 | -2.64
5 | CNS(=O)(=O)c1cccc(CNc2ccc(C(F)(F)F)nn2)c1 | -5.02 | 8.11 | -4.31 | -0.144 | -3.87 | 30.9 | -1.62 | 19.2 | 4.43 | 6.17 | -1.87
6 | CN(Cc1cn2c(n1)CN(c1ncc(F)cn1)CC2)Cc1ccco1 | -3.08 | 13.3 | -4.28 | -1.26 | 0.197 | 4.89 | 20.7 | 1.67 | 9.57 | 21.8 | -5.99
7 | CC(C)c1nn(C)c(Cl)c1CNC1CCOc2ccccc21 (stereo not drawn) | -3.65 | 8.11 | -0.168 | 9.16 | 2.32 | 0.185 | -1.79 | 31.4 | 8.91 | 23.2 | -2.97
8 | CC(NC(=O)Cn1cccn1)c1cccnc1 (stereo not drawn) | -4.41 | 8 | -4.08 | 11 | 8.67 | 6.25 | 1.92 | 10.3 | 3.83 | 13.6 | -3.89
